Laboratory results: PubChem BioAssay AID504832 (National Center for Advancing Translational Sciences (NCATS), 2011)
Out of some 310,000 compounds screened, about 18,000 (5.8%) were called active. Where a call stands in place of a potency, no number is given. About 22% were inconclusive and are not listed. Many of the other results were omitted from the sample, so actives are more common in it than they were. A number with no mark means an inactive call. The call rests on the fitted dose curve; in most records, active means well fitted inhibition curve with a large enough effect; inconclusive means small, poorly fitted or top-dose-only effect, or another doubt; inactive means no such curve, though single readings can be large or run the other way.

Experiment: Primary qHTS for delayed death inhibitors of the malarial parasite plastid, 48 hour incubation
Settings: P. falciparum luciferase growth in erythrocytes; series mostly up to 28.7 µM
Method in brief: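 In quantitative HTS format, infected erythrocytes bearing luciferase-reporter parasites were treated for a single generation at 37 C. Luminescence after adding detection reagent served as the growth measure.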
Potency means the concentration at half of the fitted maximal effect.

| SMILES | Potency | activity change, negative = inhibition |
| --- | --- | --- |
| Cc1sc2ncn(CC(=O)NCCCC(=O)N3CCN(c4ccccc4F)CC3)c(=O)c2c1C | inactive | – |
| CCOc1ccc(N2CC(C(=O)NCc3ccccn3)CC2=O)cc1 (stereo unspecified) | inactive | – |
| Cc1ccccc1CCNC(=O)C1CCC(=O)N(Cc2ccc(Cl)cc2)C1 (stereo unspecified) | inactive | – |
| CC(=O)COc1ccc2c(-c3ccccc3)cc(=O)oc2c1 | inactive | – |
| CC(=O)c1ccc(NC(=S)N(Cc2ccccc2)C(C)C2CC2)cc1 (stereo unspecified) | 13.1 µM (active) | – |
| O=C(CSc1nnc(-c2ccco2)n1CC1CCCO1)c1ccccc1 (stereo unspecified) | inactive | – |
| Cc1c(Cl)cccc1NC(=O)CSc1ccc(-c2cccnc2)nn1 | inactive | – |
| COc1ccc(N(CC(=O)Nc2ccc(C)cc2C)S(=O)(=O)c2ccccc2[N+](=O)[O-])c(OC)c1 | 9.28 µM (active) | – |
| NC(=O)CCN1CCN(S(=O)(=O)/C=C/c2ccccc2)CC1 | inactive | – |
| COc1ccc(C2CC(=O)NC(=O)C2)cc1 | inactive | – |
| COCCCn1c(SCc2cccc(OC)c2)nc2cc(OC)c(OC)cc2c1=N | 2.62 µM (active) | – |
| COc1ccc(CCNS(=O)(=O)c2ccc(C(=O)NCc3ccco3)cc2)cc1OC | inactive | – |
| CCN(CC)C(=O)c1sc2nc(-c3ccccc3)ccc2c1N | inactive | – |
| COc1ccc(CCn2c(=N)c(C(=O)NCc3ccco3)cc3c(=O)n4cccc(C)c4nc32)cc1 | 0.465 µM (active) | – |
| COC(=O)C1=C(Nc2ccc(OC)cc2)C=C(C)C(C(=O)OC)C1c1ccc(C)cc1 (stereo unspecified) | 10.4 µM (active) | – |
| CCCNC(=O)CCc1c(C)nc2c(c(C)nn2-c2ccccc2)c1C | inactive | – |
| CC[C@]1(c2ccccc2OC)C(=O)N(C(=O)OC)N1C(=O)OC | inactive | – |
| CCOc1ccc(NS(=O)(=O)c2cc(C)c(C)cc2C)cc1 | inactive | – |
| CCN(CC(=O)Nc1c(F)cccc1F)C(=O)c1ccc(-c2ccccc2)cc1 | inactive | – |
| COc1cc(N2CCCC2)c(OC)cc1/C=C(/C#N)c1cccc(Br)c1 | 14.7 µM (active) | – |
| CN1/C(=c2/s/c(=C3/C(=O)N(c4ccccc4)NC3=Nc3ccccc3)n(C)c2=O)C(C)(C)c2ccccc21 | 13.1 µM (active) | – |
| Cc1c(C(=O)N2CCN(c3ccc(F)cc3)CC2)oc2c1C(=O)CCC2 | inactive | – |
| C[N+](C)(CCCCCC[N+](C)(C)CCCN1C(=O)c2cccc3cccc(c23)C1=O)CCCN1C(=O)c2cccc3cccc(c23)C1=O | 0.329 µM (active) | – |
| COC(=O)c1ccccc1NC(=O)CSc1nc2c(c(=O)[nH]1)CCC2 | inactive | – |

| SMILES | Potency | activity change, negative = inhibition |
| --- | --- | --- |
| COc1ccc(C(=O)Oc2cc(/C=N/NS(=O)(=O)c3ccc(C)cc3)ccc2OC)cc1 | inactive | – |
| C/C(=N\NC(N)=S)c1cccnc1 | inactive | – |
| COc1cccc(C(=O)NNS(=O)(=O)c2ccc(F)cc2)c1 | inactive | – |
| CCOC(=O)CSc1nnc(NC(=O)C2CC(=O)N(c3ccc(F)cc3)C2)s1 (stereo unspecified) | inactive | – |
| COc1cc2c(C(=O)O)c(C)n(C)c2c2ccccc12 | – | 15.4% [at 0.00184 µM] |
| Cc1cc(C(=O)NC2CCN(Cc3ccccc3)CC2)n[nH]1 | inactive | – |
| COc1cc(/C=N/NC(=O)c2ccccc2)ccc1OS(=O)(=O)c1ccccc1 | 10.4 µM (active) | – |
| CCOc1ccc(NC(=O)CCC(=O)NNC(=O)NC2CCCCC2)cc1 | inactive | – |
| CCCc1cc(=O)oc2c(C)c(OC(C)C(=O)NCC(O)c3ccccc3)ccc12 (stereo unspecified) | inactive | – |
| CCOC(=O)N1CCN(CCC(=O)Nc2ccccc2)CC1 | inactive | – |
| NC(=O)C1CCN(C(=O)COc2cccc3cccnc23)CC1 | inactive | – |
| Cc1[nH]c(C)c(S(=O)(=O)N2CCC(C)CC2)c1C(=O)N1CCCC1 | inactive | – |
| COC(=O)c1[nH]c2ccc(Br)cc2c1NC(=O)Oc1ccccc1 | inactive | – |
| O=C(c1nnc(-c2ccc(Cl)cc2)o1)C1CCCC1 | inactive | – |
| COc1ccc(C/C(N)=N/OC(=O)c2ccco2)cc1OC | inactive | – |
| O=C(c1ccc(Cl)c(Cl)c1)N1CCCC1 | inactive | – |
| COc1cc(NC(=O)c2cccnc2SC)cc(OC)c1 | inactive | – |
| COCCNC(=O)CSc1nc2sccc2c(=O)n1-c1ccccc1 | inactive | – |
| COc1ccc(S(=O)(=O)N(CC(=O)N/N=C/c2ccc(C(=O)O)cc2)Cc2ccccc2)cc1OC | inactive | – |
| Cc1cccc(OCCC(=O)OCc2csc(CC(=O)Nc3ccccc3C)n2)c1 | inactive | – |
| COc1cccc(NC(=O)NCc2ccc(F)cc2)c1 | inactive | – |
| COc1ccc(N(C(=O)c2cccnc2)S(=O)(=O)c2ccc(OC)c(OC)c2)cc1 | inactive | – |
| O=C(Nc1ccccc1)C1CCN(C(=O)c2ccc(Br)cc2)CC1 | inactive | – |
| COc1cccc(NC(=O)CN(C)C(=O)CSCc2nc3scc(-c4cccs4)c3c(=O)[nH]2)c1 | inactive | – |

| SMILES | Potency | activity change, negative = inhibition |
| --- | --- | --- |
| NC(=O)NC(=O)C(OC(=O)CCNS(=O)(=O)c1ccccc1)c1ccccc1 (stereo unspecified) | inactive | – |
| CCCOc1ccc(/C=N/NC(=O)C2CC2)c(OCCC)c1 | 11.7 µM (active) | – |
| O=c1cc(CN2CCN(S(=O)(=O)/C=C/c3ccccc3)CC2)c2ccc(O)cc2o1 | 13.1 µM (active) | – |
| COc1ccc(NCCc2ccccn2)cc1 | inactive | – |
| CN(CC(=O)Nc1ccc(F)cc1)CC(=O)N1CCCCC1 | inactive | – |
| C=CCOC(=O)C1=C(C)NC(SCC(=O)OCC)=C(C#N)C1c1ccc(C)cc1 (stereo unspecified) | inactive | – |
| COC(=O)c1ccc(Nc2ncnc3sccc23)cc1 | inactive | – |
| COC(=O)c1ccc(NC(=O)c2cc3c(CO)cnc(C)c3oc2=Nc2cccc(C(N)=O)c2)cc1 | inactive | – |
| O=C(Nc1ccc(-c2csc(Nc3cccc(C(F)(F)F)c3)n2)cc1)c1cccc(C(F)(F)F)c1 | 9.28 µM (active) | – |
| O=S(=O)(NC1CCCCC1N1CCC(O)CC1)c1ccc(Cl)cc1 (stereo unspecified) | inactive | – |
| Cc1cc(-c2nnc(SCC(=O)Nc3ccc(S(N)(=O)=O)cc3)n2N)n[nH]1 | inactive | – |
| CC(=O)N1CCSc2ccc(S(=O)(=O)N3CCC(C)CC3)cc21 | inactive | – |
| Cn1cccc1/C=N/NC(=O)CNc1cccc2ccccc12 | inactive | – |
| O=C(CSc1nnnn1C1CCCC1)N1CCCCC1 | inactive | – |
| CN(CC(=O)NCCc1ccc(F)cc1)CC(=O)Nc1ccc(F)c(F)c1F | inactive | – |
| CC(C)(C)c1nc(NCC2CCCO2)c2nnn(Cc3ccccc3)c2n1 (stereo unspecified) | inactive | – |
| Cc1cnc(CN(C)C(=O)C2CCC(=O)N(CCc3cccc(F)c3)C2)[nH]1 (stereo unspecified) | inactive | – |
| O=C(NCc1ccco1)/C(=C/c1cccc([N+](=O)[O-])c1)NC(=O)c1ccco1 | inactive | – |
| COc1ccccc1OCCCC(=O)Nc1ccc2c(c1)OCCO2 | inactive | – |
| N#CC1=C(SCc2ccccc2)NC(=O)C(C#N)C12CCCC2 (stereo unspecified) | inactive | – |
| CCOc1ccccc1Oc1cn[nH]c1-c1ccc(OC)cc1O | 11.7 µM (active) | – |
| O=C(Nc1nnc(-c2ccc(F)cc2)s1)c1c(F)cccc1Cl | inactive | – |
| Cc1nonc1NC(=O)c1oc2ccccc2c1C | 9.28 µM (active) | – |
